Out of some 3,300 compounds screened, about 280 (8.5%) were called active.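 The calls were made as follows: active = mean growth inhibition over the two runs of 50% or more; inactive = mean growth inhibition under 50%.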 What follows is part of a selection rich in actives, with near analogues and random picks from the rest.

The nature of this assay: A549 NSCLC cell proliferation inhibitors – ATP luminescence, human non-small cell lung line, primary screen (AID 371).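 Also: compound exposure lasted 72 h before the ATP read; 0% = untreated cell signal and 100% = no luminescence left.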 The note with it: at 10 µM, hits give high values.
Consider `CCCSc1nnc2n(C)c(=O)c3c4c(sc3n12)CCC4`, for which the growth inhibition was 20.4% (inactive).
In the case of `CC(NCCc1ccc(O)cc1)C(O)c1ccc(O)cc1` (centres undefined) it was 1.42% (inactive); in that of `CCCCOc1ccc(C(=O)CCN2CCCCC2)cc1`, -1.37% (inactive).
The figure for `O=CNC(=O)c1ccccc1C(=O)O` is -1.48% (inactive); for `CCOc1ccc(-c2nnc3sc(-c4ccccc4OC)nn23)cc1` it is -2.6% (inactive); for `CCc1nc(N2CCN(C(=O)c3ccccc3)CC2)c(C#N)c2c1COC(C)(C)C2` it is 36.6% (inactive).
In the case of `CC1(C)SC2[C@H](NC(=O)C(NC(=O)N3CCNC3=O)c3ccccc3)C(=O)N2C1C(=O)O` (some centres undefined) it was 3.08% (inactive); in that of `O=C1OC(N2CCN(C/C=C/c3ccccc3)CC2)c2ccccc21` (centres undefined), 7.88% (inactive).
For the compound `COc1ccc2c(c1)[nH]c1c(=O)n(CCN(C)C)cnc12`, the growth inhibition was 4.43% (inactive).
As to `Cc1cc(=O)[nH]c(COc2ccccc2)n1`, the growth inhibition was 6.76% (inactive).
The figure for `CCOC(=O)N1CCN(C(=O)c2cn(CC)c3cc(N4CCN(C)CC4)c(F)cc3c2=O)CC1` is 0.65% (inactive).
The figure for `N#Cc1c(N)n(CCOC(=O)c2cccc(Br)c2)c2nc3ccccc3nc12` is 3.2% (inactive); for `COC(=O)c1cc2c(=O)n3cccc(C)c3nc2n(Cc2cccnc2)c1=N` it is 2.48% (inactive); for `COC(=O)CSC1=C(C#N)C(=O)NC2(CCCCC2)S1` it is 7.6% (inactive).
The figure for `COc1ccc(-c2onc(C)c2-c2ccccc2)c(O)c1` is 52.1% (active); for `CCOc1ccc(NC(=O)c2nn(C)cc2Br)cc1` it is 20.1% (inactive).
`COc1ccc(C2=Nn3c(nnc3-c3ccccc3)SC2)cc1OC`: the growth inhibition was 8.86% (inactive).
With `O=C(Cc1cscn1)c1ccc(O)cc1O`, the growth inhibition is 2.87% (inactive).
The figure for `COc1ccccc1OCC(=O)Nc1ccc(S(=O)(=O)Nc2cc(C)nc(C)n2)cc1` is 5.4% (inactive); for `Cc1cc(C)n(-c2nnc(C)n2/N=C/c2ccccc2F)n1` it is -1.21% (inactive); for `COCCNc1oc(-c2ccc(F)cc2)nc1C#N` it is 2.78% (inactive).
The figure for `COC(=O)c1cc(=O)n2c(-c3ccc(OC)cc3)csc2n1` is -0.07% (inactive).
The figure for `CCCCC(=O)O[C@H]1CC[C@H]2[C@@H]3CCc4cc(O)ccc4[C@H]3CC[C@]12C` is 92.3% (active); for `CCOC(=O)N1CC=C2C(C#N)=C(N)C(C#N)(C#N)[C@H](c3cccs3)[C@H]2C1` it is 8.61% (inactive); for `Cc1cccc(C)c1NC(=O)CSCC(=O)c1ccc(O)c(O)c1` it is 76.2% (active).
With `CCN1CCN(c2nc3c(C)cccn3c(=O)c2/C=C(\C#N)S(=O)(=O)c2ccc(C)cc2)CC1`, the growth inhibition is 1.14% (inactive).
The figure for `O=C(NC1CCCCC1)Nn1c(-c2ccccc2)nc2ccccc2c1=O` is 5.81% (inactive); for `Cc1ccc2[nH]c3c(N4CCCCCC4)ncnc3c2c1` it is 72.1% (active); for `CC(=O)Nn1cnc2c(c1=O)C1(CCCC1)Cc1ccccc1-2` it is 16.8% (inactive).
As to `COc1ccc2c(c1OC)C(=O)N1c3ccccc3C(=O)N(c3ccccc3)C21` (centres undefined), the growth inhibition is 36.5% (inactive).
As for `Cc1cc(C)n(S(=O)(=O)/C=C/c2ccccc2)n1`, the growth inhibition was 68.5% (active).
In the case of `Cc1c(CCC#N)c(N2CCCCC2)n2c(nc3ccccc32)c1C#N` it was 4.5% (inactive); in that of `O=C(Nc1ncccc1Cl)c1cccc(F)c1`, 7.47% (inactive).
In the case of `CC(C)CC(=O)Nc1ccccc1N1CCCC1` it was 3.4% (inactive).
For the compound `COc1ccc(C2=Nn3c(nnc3-c3cccnc3)SC2)cc1OC`, the growth inhibition is 25% (inactive).
In the case of `Cc1cc(C)n(S(=O)(=O)Cc2ccccc2)n1` it was 6% (inactive); in that of `O=C1c2ccccc2C(=O)N1CCN1CCc2ccccc21`, 8.36% (inactive); in that of `COc1ccccc1Nc1ncnc2c1cnn2-c1cccc(C)c1`, 6.73% (inactive).
In the case of `Cc1cc(-c2ccccc2)nnc1NCCN1CCOCC1` it was -7.35% (inactive); in that of `Cc1ccccc1COc1ccc(/C(O)=C2/C(=O)C(=O)N(CCCn3ccnc3)C2c2ccco2)cc1` (centres undefined), 1.79% (inactive).
The figure for `CCOC(=O)c1[nH]c2ccc(F)cc2c1NC(=O)CCN1CCSCC1` is 0.98% (inactive).
In the case of `CCC(=O)Nc1nc2ccccc2n1Cc1ccccc1C`, the growth inhibition is 64.4% (active).
The figure for `Nc1c(C(=O)NCc2ccco2)sc2nc(N3CCOCC3)c3c(c12)CCCC3` is 18.2% (inactive); for `Cn1c(Cn2cnc(Cl)c2Cl)nc2ccccc21` it is -4.26% (inactive); for `CCOC(=O)C1=C(C)NC(SCC(=O)Nc2nc(C)cs2)=C(C#N)C1c1cccs1` (centres undefined) it is 86.8% (active).
In the case of `CCCc1nnc(NC(=O)Nc2ccccc2OC)s1` it was 17.3% (inactive).
In the case of `CCOC(=O)c1cc2c(=O)n3ccccc3nc2n(Cc2ccccc2Cl)c1=N` it was 52.6% (active); in that of `CCN(CC)c1nc(N2CCOCC2)c(C#N)c2c1CN(C)CC2`, 11.1% (inactive).
For `COC(=O)c1ccc(C2/C(=C(\O)c3ccc4c(c3)OCCO4)C(=O)C(=O)N2CCCN(C)C)cc1` (centres undefined), the growth inhibition is 3.46% (inactive).
The figure for `CCCCOc1ccccc1C(=O)NCCCC(=O)O` is -2.38% (inactive).
`CCCC(=O)N1CCN(c2nc(CC(C)C)c3c(c2C#N)CCC3)CC1`: the growth inhibition is 53.8% (active).
The figure for `COc1ccc(C2/C(=C(\O)c3ccc4c(c3)OCCO4)C(=O)C(=O)N2CCCN(C)C)cc1` (centres undefined) is -19.3% (inactive); for `CC1(C)Cc2c(c(N3CCOCC3)nc3snc(Br)c23)CO1` it is 16% (inactive).
In the case of `CCCCCCCCNC(C)C(O)c1ccc(SC(C)C)cc1` (centres undefined) it was 92.4% (active).
The figure for `COC(=O)c1cccc(Nc2cc(C)nc(-c3ccccc3O)n2)c1` is 17.6% (inactive); for `CC(C)Cc1nc(N2CCOCC2)c(C#N)c2c1CCC2` it is 4.59% (inactive).
As for `COC(=O)CNC(=O)c1c(C)cc(=O)oc1C`, the growth inhibition is 0.81% (inactive).
In the case of `COc1cccc(N2CCN(C(=O)c3ccc(=O)oc3)CC2C)c1` (centres undefined) it was -1.33% (inactive); in that of `COc1cc(C2CC(C(F)(F)F)n3ncc(C(=O)O)c3N2)cc(OC)c1OC` (centres undefined), 2.64% (inactive); in that of `Cc1ccc(-n2ncc3c(NCCCOC(C)C)ncnc32)c(C)c1`, 21.4% (inactive).
The figure for `COc1ccccc1-c1nnc2n1N=C(c1ccc(O)c(O)c1)CS2` is 74.4% (active); for `CCOC(=O)c1cc2c(=O)n3cccc(C)c3nc2n(C)c1=N` it is 27.1% (inactive); for `CCCC(=O)Nc1nn(CCC)c2nc3ccccc3cc12` it is -8.01% (inactive).
In the case of `Cc1cc(N/C=C/C(=O)c2cccc3ccccc23)no1` it was 40.5% (inactive); in that of `COc1cc2nc(-c3ccccc3)nc(N3CCCC3)c2cc1OC`, 2.86% (inactive); in that of `CCN1CC2=C(OC(N)=C(C#N)C2c2ccccc2)/C(=C\c2ccccc2)C1` (centres undefined), 46.8% (inactive).
As to `c1ccc(CN2CCN(c3nc(-c4ccccn4)nc4ccccc34)CC2)cc1`, the growth inhibition is 60% (active).
Turning to `CN(Cc1ccccc1)Cc1c[nH]c2ccccc12`, the growth inhibition was 5.38% (inactive).
The figure for `CCC(CC)n1[nH]c(=O)cc1N` is 1.19% (inactive); for `CCOC(=O)Cc1[nH]nc2c1C(c1cc(OC)ccc1OC)C(C#N)=C(N)O2` (centres undefined) it is -2.35% (inactive); for `CCOC(=O)C1=C(C)NC(C)=C(C(=O)OC)C1c1cccc(Cl)c1Cl` (centres undefined) it is 79.5% (active).
In the case of `Oc1c(I)cc(Cl)c2cccnc12` it was 68.5% (active); in that of `C=CCSc1nnc2n(CCc3ccccc3)c(=O)c3c4c(sc3n12)COC(C)(C)C4`, 12.2% (inactive).
In the case of `Cc1cc(C)n(C(=O)CSc2nc3ccccc3o2)n1` it was -7.75% (inactive); in that of `O=c1cc(-c2ccco2)nc(-c2cccs2)o1`, 15% (inactive).
As for `CCC(=O)Nc1cccc(-c2nnc(SCC(=O)NCc3ccco3)n2C)c1`, the growth inhibition is -4.64% (inactive).
On to `Cc1c(NC(=O)c2coc(=O)c(Br)c2)c(=O)n(-c2ccccc2)n1C`, for which the growth inhibition was 80.5% (active).
The figure for `COC(=O)c1sc(NC(=O)c2oc3ccccc3c2C)nc1C` is 33.4% (inactive); for `CC(NC(=O)c1ccc(=O)oc1)c1ccccc1` (centres undefined) it is 3.88% (inactive).
In the case of `COc1cc2c(cc1OC)C1(CCCC1)C(N)=C2C#N` it was 54.9% (active); in that of `CCN(CC)CCOC(=O)C(c1ccccc1)c1ccccc1`, 2.67% (inactive).
In the case of `COc1cc2nc(N3CCN(C(=O)C4CCCO4)CC3)nc(N)c2cc1OC` (centres undefined) it was 15.4% (inactive).
Consider `CCCCCC(=O)O[C@]1(C(C)=O)CC[C@H]2[C@@H]3CCC4=CC(=O)CC[C@]4(C)[C@H]3CC[C@@]21C`, for which the growth inhibition is 73.5% (active).
In the case of `Cc1cc(=O)oc(C)c1C(=O)NCCN1CCOCC1` it was -2.84% (inactive).
In the case of `CC1(C)CC(=O)C2=C(C1)OC(N)=C(C#N)C2C1C=CCCC1` (centres undefined) it was 5.77% (inactive); in that of `CC(C)(C)NCc1cc2ccccc2[nH]c1=O`, 4.01% (inactive); in that of `CN1CCCN(C(c2ccccc2)c2ccc(Cl)cc2)CC1` (centres undefined), 78.7% (active).
In the case of `OC(CNCCCN1CCCCC1)COc1ccccc1` (centres undefined) it was 4.57% (inactive); in that of `CCOC(=O)Cc1nnc(Nc2cccc(O)c2)c2ccccc12`, -1.35% (inactive); in that of `Cc1nnc(N2CCOCC2)c2ccccc12`, -0.2% (inactive).
Take `CN1C(=S)SC(N(O)C(=O)Nc2ccccc2)C1(C)C` (centres undefined): the growth inhibition is 8.85% (inactive).
With `CCN(CC)CCNC(=O)c1cc(S(C)(=O)=O)ccc1OC`, the growth inhibition was -4.61% (inactive).
In the case of `CCCCOC(=O)C(C)c1c(C)[nH]c(=S)[nH]c1=O` (centres undefined) it was 5.11% (inactive); in that of `CCCn1c(SCC#N)nc2c(c1=O)C1(CCCC1)Cc1ccccc1-2`, 21.2% (inactive).

These data come from PubChem BioAssay AID371 (SRMLSC, 2006).
